Laboratory results: PubChem BioAssay (NCATS)

Experiment: qHTS profiling for inhibitors of Plasmodium falciparum (3D7) proliferation (AID 743322);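 note: infected erythrocytes exposed to compound for 72 h before lysis; 100% = DMSO vehicle wells and 0% = 0.29 µM artemisinin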
Settings: P. falciparum 3D7 proliferation; at 28.7 µM (top of the series)
Summary of the method: (§1)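 Erythrocytes infected with P. falciparum (0.3% parasitemia, 2.5% hematocrit) incubated with compounds 72 h at 37 C, 5% CO2. Lysis with saponin/Triton buffer containing SYBR Green I, overnight at room temperature in the dark; DNA fluorescence (485/535 nm) normalised to 0.29 uM artemisinin and DMSO.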

Q: With `CO[C@H]1C=CC=C(C)C(=O)NC2=CC(=O)C(NCCN(C)C)=C(C[C@@H](C)C[C@H](OC)[C@@H](O)[C@@H](C)C=C(C)[C@@H]1OC(N)=O)C2=O` as the compound, how does the remaining parasite growth % (stronger effect = lower value) read?
A: -0.553%

Q: With `O=c1cc(CN2CCOCC2)occ1OCCCCCSc1ccnc2cc(C(F)(F)F)ccc12` as the compound, how does the remaining parasite growth % (stronger effect = lower value) read?
A: 28.8%

Q: Which remaining parasite growth % (stronger effect = lower value) does the source give for `O=c1cc(N2CCOCC2)oc2c(-c3cccc4c3sc3ccccc34)cccc12` here?
A: 3.79%

Q: With `CO[C@H]1C[C@@H]2CC[C@@H](C)[C@@](O)(O2)C(=O)C(=O)N2CCCC[C@@H]2C(=O)O[C@H]([C@H](C)C[C@@H]2CC[C@H](OCCO)[C@H](OC)C2)CC(=O)[C@H](C)C=C(C)[C@@H](O)[C@@H](OC)C(=O)[C@H](C)C[C@H](C)C=CC=CC=C1C` as the compound, how does the remaining parasite growth % (stronger effect = lower value) read?
A: -1.41%

Q: With `N#Cc1ccc(NC(=O)Nc2ccccc2Br)c2n[nH]nc12` as the compound, how does the remaining parasite growth % (stronger effect = lower value) read?
A: 66.9%

Q: For `CN(C)C1CCN(C(=O)c2ccc(NC(=O)Nc3nc(N4CCOCC4)nc(N4CCOCC4)n3)cc2)CC1`, which remaining parasite growth % (stronger effect = lower value) is on record?
A: 0.246%

Experiment: qHTS profiling for inhibitors of Plasmodium falciparum (HB3) proliferation (AID 743324);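 note: 100% = DMSO vehicle wells and 0% = artemisinin-treated control wells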
Settings: Plasmodium falciparum HB3 blood-stage proliferation; at 28.7 µM (top of the series)
Summary of the method: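 P. falciparum HB3 grown in erythrocytes (0.3% parasitemia, 2.5% hematocrit final) with compound for 72 h at 37 C, 5% CO2. Parasite DNA detected by SYBR Green after saponin/triton lysis overnight; normalized to 0.29 uM artemisinin and DMSO.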

Q: With `CO[C@H]1C=CC=C(C)C(=O)NC2=CC(=O)C(NCCN(C)C)=C(C[C@@H](C)C[C@H](OC)[C@@H](O)[C@@H](C)C=C(C)[C@@H]1OC(N)=O)C2=O` as the compound, how does the remaining proliferation (% of control), lower = more inhibition read?
A: -2.33%

Q: Which remaining proliferation (% of control), lower = more inhibition does the source give for `O=c1cc(CN2CCOCC2)occ1OCCCCCSc1ccnc2cc(C(F)(F)F)ccc12` here?
A: 17.5%

Q: With `O=c1cc(N2CCOCC2)oc2c(-c3cccc4c3sc3ccccc34)cccc12` as the compound, how does the remaining proliferation (% of control), lower = more inhibition read?
A: 5.89%

Q: With `CO[C@H]1C[C@@H]2CC[C@@H](C)[C@@](O)(O2)C(=O)C(=O)N2CCCC[C@@H]2C(=O)O[C@H]([C@H](C)C[C@@H]2CC[C@H](OCCO)[C@H](OC)C2)CC(=O)[C@H](C)C=C(C)[C@@H](O)[C@@H](OC)C(=O)[C@H](C)C[C@H](C)C=CC=CC=C1C` as the compound, how does the remaining proliferation (% of control), lower = more inhibition read?
A: -1.24%

Q: For `N#Cc1ccc(NC(=O)Nc2ccccc2Br)c2n[nH]nc12`, which remaining proliferation (% of control), lower = more inhibition is on record?
A: 37.3%

Q: With `CN(C)C1CCN(C(=O)c2ccc(NC(=O)Nc3nc(N4CCOCC4)nc(N4CCOCC4)n3)cc2)CC1` as the compound, how does the remaining proliferation (% of control), lower = more inhibition read?
A: 2.09%

Experiment: qHTS profiling of the MIPE4 collection as inhibitors of Plasmodium falciparum (3D7) proliferation (AID 743344);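 note: scaled between DMSO vehicle wells and 0.29 µM artemisinin as full inhibition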
Settings: P. falciparum 3D7 in erythrocytes, SYBR Green DNA fluorescence, 72 h; at 28.5 µM (top of the series) unless noted
Summary of the method: as §1

Q: With `Clc1ccc(CCC(Cn2ccnc2)Sc2c(Cl)cccc2Cl)cc1` (stereo not drawn) as the compound, how does the parasite growth, % of DMSO control read?
A: 5.77%

Q: With `C=C1C(=O)OC2C=C(C)CCC=C(C)CCC12` (stereo not drawn) as the compound, how does the parasite growth, % of DMSO control read?
A: 238%

Q: With `NC(=O)c1cnc(-c2ccc(C3(N)CCC3)cc2)c(-c2ccccc2)c1` as the compound, how does the parasite growth, % of DMSO control read?
A: 55.3%

Q: With `CC(=O)OC1C(C)OC(Oc2c(-c3ccc(O)cc3)oc3cc(O)cc(O)c3c2=O)C(O)C1OC(C)=O` (stereo not drawn) as the compound, how does the parasite growth, % of DMSO control read?
A: 11.3%

Q: For `NC(=O)c1cccc2[nH]c(-c3ccc([C@H]4CCCN4)cc3F)nc12`, which parasite growth, % of DMSO control is on record?
A: 5.38%

Q: With `CC1(C)CCC(CN2CCN(c3ccc(C(=O)NS(=O)(=O)c4ccc(NCC5CCOCC5)c([N+](=O)[O-])c4)c(Oc4cnc5[nH]ccc5c4)c3)CC2)=C(c2ccc(Cl)cc2)C1` as the compound, how does the parasite growth, % of DMSO control read?
A: 18.2%

Q: Which parasite growth, % of DMSO control does the source give for `O=C(O)C=Cc1ccc(O)c(O)c1` here?
A: 53.1%

Q: With `CO[C@H]1C=CC=C(C)C(=O)NC2=CC(=O)C(NCCN(C)C)=C(C[C@@H](C)C[C@H](OC)[C@@H](O)[C@@H](C)C=C(C)[C@@H]1OC(N)=O)C2=O` as the compound, how does the parasite growth, % of DMSO control read?
A: 5.12%

Q: For `C[N+](C)(C)CC(=O)O`, which parasite growth, % of DMSO control is on record?
A: 86.7%

Q: With `Cc1c(O)cccc1C(=O)N[C@@H](CSc1ccccc1)[C@H](O)CN1C[C@H]2CCCC[C@@H]2C[C@@H]1C(=O)NC(C)(C)C` as the compound, how does the parasite growth, % of DMSO control read?
A: 10.1%

Q: With `CN[C@@H](C)C(=O)N[C@H]1CN(C(=O)CC(C)C)CC[C@H]2CC[C@@H](C(=O)NC(c3ccccc3)c3ccccc3)N2C1=O` as the compound, how does the parasite growth, % of DMSO control read?
A: 69.1%

Q: Which parasite growth, % of DMSO control does the source give for `CC(=NNC(=S)N1CCC1)c1ccccn1` here?
A: 5.99%

Q: For `NC(=O)[C@@H](CCC(F)(F)F)N(Cc1ccc(-c2ncon2)cc1F)S(=O)(=O)c1ccc(Cl)cc1`, which parasite growth, % of DMSO control is on record?
A: 50.8%

Q: For `O=c1cc(CN2CCOCC2)occ1OCCCCCSc1ccnc2cc(C(F)(F)F)ccc12`, which parasite growth, % of DMSO control is on record?
A: 36.7%

Q: Which parasite growth, % of DMSO control does the source give for `CC=CCC(C)C(O)C1C(=O)NC(CC)C(=O)N(C)CC(=O)N(C)C(CC(C)C)C(=O)NC(C(C)C)C(=O)N(C)C(CC(C)C)C(=O)NC(C)C(=O)NC(C)C(=O)N(C)C(CC(C)C)C(=O)N(C)C(CC(C)C)C(=O)N(C)C(C(C)C)C(=O)N1C` (stereo not drawn) here?
A: 5.34%

Q: With `CC(C)=CC[C@@H](O)C1=CC(=O)c2c(O)ccc(O)c2C1=O` as the compound, how does the parasite growth, % of DMSO control read?
A: 3.69%

Q: For `O=c1cc(N2CCOCC2)oc2c(-c3cccc4c3sc3ccccc34)cccc12`, which parasite growth, % of DMSO control is on record?
A: 11.6%

Q: Which parasite growth, % of DMSO control does the source give for `NC1=N[C@@]2(c3cc(NC(=O)c4ccc(F)cn4)ccc3F)COC[C@@H]2CS1` here?
A: 23.2%

Q: For `COc1ccc2cc(-c3nc(-c4ccc(S(C)=O)cc4)[nH]c3-c3ccncc3)ccc2c1` (stereo not drawn), which parasite growth, % of DMSO control is on record?
A: 6.21%

Q: For `O=C(O)[C@H]1O[C@H](Oc2cc3oc(-c4ccccc4)cc(=O)c3c(O)c2O)[C@H](O)[C@@H](O)[C@H]1O`, which parasite growth, % of DMSO control is on record?
A: 69.9%

Q: With `CO[C@H]1C[C@@H]2CC[C@@H](C)[C@@](O)(O2)C(=O)C(=O)N2CCCC[C@@H]2C(=O)O[C@H]([C@H](C)C[C@@H]2CC[C@H](OCCO)[C@H](OC)C2)CC(=O)[C@H](C)C=C(C)[C@@H](O)[C@@H](OC)C(=O)[C@H](C)C[C@H](C)C=CC=CC=C1C` as the compound, how does the parasite growth, % of DMSO control read?
A: 4.95%

Q: For `NC1CCC(Nc2nc(Nc3ccc(C(=O)N4CCCCC4)cc3)c3ncn(-c4cccc(F)c4)c3n2)CC1` (stereo not drawn), which parasite growth, % of DMSO control is on record?
A: 113%

Q: Which parasite growth, % of DMSO control does the source give for `Cc1ccn(-c2ccc(-c3ncco3)cc2)c(=O)c1-c1ccc2nc(N)ncc2c1` here?
A: 21.1%

Q: For `N#Cc1ccc(NC(=O)Nc2ccccc2Br)c2n[nH]nc12`, which parasite growth, % of DMSO control is on record?
A: 7.67%

Q: Which parasite growth, % of DMSO control does the source give for `COc1ccc2cccc(CCNC(C)=O)c2c1` here?
A: 56.4%

Q: For `COc1ccc(-c2coc3cc(O)ccc3c2=O)cc1`, which parasite growth, % of DMSO control is on record?
A: 65.1%

Q: Which parasite growth, % of DMSO control does the source give for `NC(=O)NN=Cc1ccc([N+](=O)[O-])o1` here?
A: 13.6%

Q: For `Cc1nnc(C(C)C)n1C1C[C@H]2CC[C@@H](C1)N2CC[C@H](NC(=O)C1CCC(F)(F)CC1)c1ccccc1` (stereo partly drawn), which parasite growth, % of DMSO control is on record?
A: 69.7%

Q: Which parasite growth, % of DMSO control does the source give for `CN(C)C1CCN(C(=O)c2ccc(NC(=O)Nc3nc(N4CCOCC4)nc(N4CCOCC4)n3)cc2)CC1` here?
A: 5.78%

Q: With `Cc1c[nH]c(C=C2C(=O)Nc3ccccc32)c1CCC(=O)O` as the compound, how does the parasite growth, % of DMSO control read?
A: 24.1%

Q: Which parasite growth, % of DMSO control does the source give for `O=C(O)c1c(Cl)c(Cl)c(Cl)c(Cl)c1-c1c2cc(I)c(=O)c(I)c-2oc2c(I)c(O)c(I)cc12` here?
A: 83.8%
